Laboratory results from PMC5540273 (PLoS ONE, 2017).
Values joined by “and” are separate entries in the source; they are usually repeats but may differ in a detail not shown here. Identical values can stand only once. Like-named read-outs stand apart in the source and are kept apart here.

Legend:
[1] = tested on: PDGFRB; details: concentration: 1 μM, replicates: in singlicate, n = 1
[2] = tested on: PDPK1; details: concentration: 1 μM, replicates: in singlicate, n = 1
[3] = tested on: PFTAIRE2; details: concentration: 1 μM, replicates: in singlicate, n = 1
[4] = tested on: T1, PFTK1; details: concentration: 1 μM, replicates: in singlicate, n = 1
T1 construct: gene CDK14

[5] = tested on: PHKG1; details: concentration: 1 μM, replicates: in singlicate; n = 1
[6] = tested on: PHKG2; details: concentration: 1 μM, replicates: in singlicate, n = 1
[7] = tested on: PIK3C2B; details: concentration: 1 μM, replicates: in singlicate, n = 1
[8] = tested on: PIK3C2G; details: concentration: 1 μM, replicates: in singlicate, n = 1
[9] = tested on: PIK3CA; details: concentration: 1 μM, replicates: in singlicate; n = 1
[10] = tested on: PIK3CB; details: concentration: 1 μM, replicates: in singlicate, n = 1
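Also: KINOMEscan kinase panel screen.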

Row | Compound | %Inh ([1]; 1 µM) | %Inh ([2]; 1 µM) | %Inh ([3]; 1 µM) | %Inh ([4]; 1 µM) | %Inh [5] [%] | %Inh ([6]; 1 µM) | %Inh ([7]; 1 µM) | %Inh ([8]; 1 µM) | %Inh [9] [%] | %Inh ([10]; 1 µM) | %Inh [1] [%] | %Inh [2] [%] | %Inh [3] [%] | %Inh [4] [%] | %Inh [6] [%] | %Inh [7] [%] | %Inh [8] [%] | %Inh [10] [%]
1 | COc1ccc(-c2nc3n(c2-c2ccncc2)CCC3)cc1 [SKF-104493] | 5% and 23% | 21% and 0% | 29% and 9% | 0% and 34% | 0 | 0% and 20% | 13% and 0% | 19% and 0% | 0 | 19% and 0% | – | – | – | – | – | – | – | –
2 | Fc1cccc(COc2ccc(Nc3ncnc4cc[nH]c34)cc2Cl)c1 | – | – | – | – | 0 | – | – | – | 0 | – | 25 | 4 | 17 | 12 | 7 | 32 | 17 | 32
3 | Cc1ccc(O)cc1Nc1cc(C(F)(F)F)nc2ccc(-c3ccncc3)cc12 [GW630823] | – | – | – | – | 14 | – | – | – | 1 | – | 10 | 0 | 34 | 5 | 5 | 0 | 15 | 0
4 | NC(=O)c1sc(-n2cnc3ccccc32)cc1OCc1ccccc1F [GSK1024306] | – | – | – | – | 0 | – | – | – | 0 | – | 2 | 19 | 7 | 6 | 0 | 0 | 0 | 0
5 | Cn1cc(-c2ccc3c(c2)CCN3C(=O)Cc2cccc(C(F)(F)F)c2)c2c(N)ncnc21 [GSK2606414] | – | – | – | – | 6 | – | – | – | 0 | – | 55 | 6 | 18 | 0 | 0 | 0 | 2 | 0
6 | Cl.Fc1ccccc1COc1ccc(Nc2ncnc3ccc(-c4nnc(C(F)(F)F)o4)cc23)cc1Cl [GW424170] | – | – | – | – | 0 | – | – | – | 0 | – | 20 | 0 | 6 | 0 | 7 | 0 | 0 | 0
7 | C[C@@H]1CCN(C(=O)CO)C[C@@H]1N(C)c1ncnc2[nH]ccc12 | – | – | – | – | 4 | – | – | – | 0 | – | 14 | 0 | 0 | 0 | 0 | 0 | 3 | 0
8 | Nc1nccc2scc(-c3ccc4c(c3)CCN4C(=O)Cc3cc(F)ccc3F)c12 [GSK2587663] | – | – | – | – | 4 | – | – | – | 0 | – | 35 | 0 | 15 | 15 | 0 | 0 | 0 | 0
9 | CC(C)(C)OC(=O)NC1CCCN(c2cc(-c3ccc4c(N)n[nH]c4c3)nc(N)n2)C1 (stereo not drawn) [GSK2286096] | – | – | – | – | 0 | – | – | – | 0 | – | 14 | 84 | 18 | 0 | 0 | 0 | 0 | 0
10 | COc1ccc(Nc2nccc(N3CCC(NC(=O)c4cccc(NC(C)=O)c4)C3)n2)cc1 (stereo not drawn) [GSK1379732] | – | – | – | – | 0 | – | – | – | 0 | – | 20 | 10 | 17 | 36 | 1 | 0 | 0 | 9
11 | Cl.c1ccc(Cn2ccc3cc(Nc4ncnc5ccccc45)ccc32)cc1 [GW275568] | – | – | – | – | 0 | – | – | – | 14 | – | 35 | 22 | 28 | 29 | 23 | 31 | 3 | 0
12 | Clc1cc(Nc2ncnc3cc[nH]c23)ccc1OCc1ccccn1 | – | – | – | – | 0 | – | – | – | 8 | – | 38 | 0 | 5 | 10 | 0 | 15 | 43 | 15
13 | CNc1nccc(-c2c(-c3ccc(F)cc3)ncn2CCCN2CCOCC2)n1 [SB-222516] | – | – | – | – | 0 | – | – | – | 0 | – | 4 | 0 | 9 | 0 | 0 | 0 | 3 | 6
14 | Nc1nc(-c2cccnc2)c(-c2ccnc3ccccc23)s1 [GW684083] | – | – | – | – | 14 | – | – | – | 0 | – | 28 | 0 | 16 | 27 | 0 | 0 | 0 | 0
15 | O=C(c1ccc(-c2cc(-c3c[nH]nc3-c3ccccn3)ccn2)cc1)N1CCCC1 [GW792479] | – | – | – | – | 0 | – | – | – | 0 | – | 4 | 0 | 6 | 0 | 19 | 0 | 5 | 0
16 | COC(=O)c1cccc(NC(=O)NCCNc2ccnc(Nc3ccc(F)cc3)n2)c1 [GSK1379883] | – | – | – | – | 0 | – | – | – | 9 | – | 51 | 5 | 9 | 18 | 0 | 4 | 0 | 0
17 | Cn1ccc2ncnc(Oc3ccc(NC(=O)Nc4cccnc4)c(Cl)c3)c21 | – | – | – | – | 15 | – | – | – | 4 | – | 99.7 | 0 | 10 | 0 | 0 | 6 | 19 | 3

Row | Compound | %Inh ([1]; 1 µM) | %Inh ([2]; 1 µM) | %Inh ([3]; 1 µM) | %Inh ([4]; 1 µM) | %Inh [5] [%] | %Inh ([6]; 1 µM) | %Inh ([7]; 1 µM) | %Inh ([8]; 1 µM) | %Inh [9] [%] | %Inh ([10]; 1 µM) | %Inh [1] [%] | %Inh [2] [%] | %Inh [3] [%] | %Inh [4] [%] | %Inh [6] [%] | %Inh [7] [%] | %Inh [8] [%] | %Inh [10] [%]
18 | c1ccc(-c2ccc3c(-c4ccnc(Nc5ccc6c(c5)OCCO6)n4)cnn3n2)cc1 [GW818941] | – | – | – | – | 0 | – | – | – | 0 | – | 4 | 17 | 5 | 19 | 0 | 0 | 11 | 0
19 | COc1ccc(Nc2nccc(N3CCC(NC(=O)Nc4ccc5c(c4)OCO5)C3)n2)cc1 (stereo not drawn) [GSK1379745] | – | – | – | – | 0 | – | – | – | 0 | – | 24 | 27 | 11 | 7 | 9 | 9 | 0 | 0
20 | COc1ccc(NC(=O)c2ccc(-c3cc(-c4nnc(C)o4)ccc3C)cc2)cc1 [GW595885] | – | – | – | – | 3 | – | – | – | 0 | – | 47 | 0 | 0 | 5 | 0 | 0 | 0 | 0
21 | N#Cc1ccc(Oc2ccc(Nc3ncnc4cc[nH]c34)cc2Cl)cc1 | – | – | – | – | 5 | – | – | – | 5 | – | 31 | 1 | 11 | 17 | 18 | 0 | 28 | 11
22 | CCCc1ccc(S(=O)(=O)NC2CCN(c3ccnc(Nc4ccc(OC)cc4)n3)C2)cc1 (stereo not drawn) [GSK1379737] | – | – | – | – | 0 | – | – | – | 0 | – | 51 | 0 | 5 | 0 | 0 | 0 | 0 | 0
23 | Cl.Cn1ccc(-c2cccc(Nc3ccnc4cc(-c5nccs5)ccc34)c2)n1 [GW525701] | – | – | – | – | 0 | – | – | – | 0 | – | 40 | 0 | 0 | 5 | 0 | 0 | 0 | 0
24 | Cc1ccc(C)c(NC(=O)NCCNc2ccnc(Nc3ccc(F)cc3)n2)c1 [GSK1379878] | – | – | – | – | 0 | – | – | – | 0 | – | 6 | 0 | 10 | 0 | 0 | 0 | 0 | 0
25 | COc1cc2ncnc(Nc3ccc(OCc4ccccc4Br)c(Cl)c3)c2cc1OC.Cl [GI261590] | – | – | – | – | 3 | – | – | – | 0 | – | 0 | 0 | 4 | 29 | 0 | 0 | 0 | 45
26 | Nc1n[nH]c2nnc(-c3ccccc3)cc12 [SB-517389] | – | – | – | – | 0 | – | – | – | 0 | – | 5 | 0 | 17 | 24 | 1 | 0 | 0 | 0
27 | CS(=O)(=O)CCNCc1nc(-c2ccc3ncnc(Nc4ccc(OCc5cccc(F)c5)c(Cl)c4)c3c2)cs1.Cl [GW583340] | – | – | – | – | 0 | – | – | – | 0 | – | 12 | 0 | 12 | 16 | 0 | 37 | 0 | 0
28 | Fc1cccc(COc2ccc(Nc3ncnc4nn5ccccc5c34)cc2Cl)c1 [GW689066] | – | – | – | – | 2 | – | – | – | 0 | – | 13 | 0 | 4 | 0 | 0 | 0 | 0 | 41
29 | C[C@H]1CC[C@@H](C(=O)Nc2ccccc2)CN1c1cc(-c2ccc3c(N)n[nH]c3c2)nc(N)n1 [GSK2283293] | – | – | – | – | 0 | – | – | – | 0 | – | 11 | 25 | 15 | 11 | 0 | 0 | 0 | 0
30 | FC(F)(F)c1ccc(-c2cc(-c3c[nH]nc3-c3ccccn3)ccn2)cc1 [GW599550] | – | – | – | – | 0 | – | – | – | 3 | – | 30 | 5 | 20 | 19 | 21 | 0 | 0 | 0
31 | Fc1ccc(-c2ncn(CCCNCc3ccccc3)c2-c2ccncc2)cc1 | – | – | – | – | 0 | – | – | – | 3 | – | 24 | 6 | 0 | 0 | 16 | 1 | 31 | 0
32 | CN1CCC(n2cnc(-c3ccc(F)cc3)c2-c2ccnc(NC3CCNCC3)n2)CC1 [SB-229482] | – | – | – | – | 0 | – | – | – | 0 | – | 29 | 0 | 17 | 0 | 16 | 0 | 0 | 37
33 | CC(C)(C)c1ccc(-n2cnc3c(N)ncnc32)cc1 [SKF-97263] | – | – | – | – | 0 | – | – | – | 100 | – | 31 | 5 | 16 | 32 | 0 | 100 | 12 | 0
